Results: PubChem BioAssay (NCATS)
Records with an inconclusive call do not appear. A call without a number means that no potency is given here. A structure can be active in one record and inactive in another. Calls of active or inactive are those of the source. Calls follow the shape of the dose curve; as a rule, active = well fitted curve in the direction sought with a large enough effect; inconclusive = small, poorly fitted or top-dose-only effect, or another doubt; inactive = no such curve, though single readings can be large; an effect the other way counts as inactive or inconclusive.

assay: qHTS for Inhibitors of Plasmodium falciparum (HB3) proliferation (AID 504318); also: nearly all actives have a fitted effect of over 60% in size; also: potency is read from the fitted curve at half-maximal effect; details: P. falciparum HB3 in erythrocytes, SYBR Green DNA, 72 h; series mostly up to 7.21 µM
Summary of the method: (§1)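 Erythrocytes infected with P. falciparum line (0.3% parasitemia, 2.5% hematocrit final) incubated with compounds 72 h at 37 °C, 5% CO2; SYBR Green lysis buffer added, fluorescence read next day. Normalized to 0.29 uM artemisinin and DMSO.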

Compound	Potency
CC=COC(=O)N[C@@H](c1ccccc1)[C@]1(C(C)=O)CCOC1=O	inactive
C[C@H]1CC[C@H]2C(=O)N[C@H](Cc3ccccc3)C(=O)N2[C@H]1c1ccccc1	inactive
C[C@H](ON=C1[C@H]2CCn3c(=O)n(-c4ccccc4)c(=O)n3[C@@H]2[C@H](O)[C@@H]2O[C@H]12)c1cn([C@H](CO)Cc2ccccc2)nn1	inactive
C=CCOC(=O)C(C(C)=O)[C@@H](NC(=O)OC)c1cccs1 (stereo partly drawn)	inactive
COC(=O)C(C(C)=O)[C@@H](NC(=O)NCc1ccccc1)c1ccccc1 (stereo partly drawn)	inactive
Cc1cc(C)cc(CO[C@H]2C=C[C@@H](c3ccccc3)O[C@H]2CO)c1	inactive
COC(=O)CC=C1c2ccccc2[C@@H](NC(=O)OC)[C@@H]1C	inactive
CCN1C(=O)NC(c2ccc(Br)cc2)C(C(C)=O)=C1C (stereo not drawn)	inactive
N#CCCN(CC#Cc1ccccc1)OCc1ccccc1	inactive
COC(=O)NC(C=Cc1ccccc1)C(C(C)=O)C(=O)OC (stereo not drawn)	inactive
COC(=O)N[C@@H](CCc1ccccc1)[C@]1(C(=O)OC)CCCC1=O	inactive
CC(CCN1CCCCc2nc(C)c(C)cc21)=NO[C@H](C)c1cn([C@@H]2COC[C@@H]2O)nn1	inactive
C=C(C#Cc1ccc(OC)cc1)CCN1C=C(C(=O)OCC)C(c2ccccc2)NC1=O (stereo not drawn)	inactive
COCCN1C=C2C(=O)C(C)(OC(=O)C3CCCC3)C(=O)C(c3ccccc3)=C2C=C1CCCC(=O)OC (stereo not drawn)	inactive
COCn1c2ccccc2c2nnc(C(=O)O)nc21	inactive
CCN1C(=O)[C@@H]2[C@H]3[C@H](O)[C@H](O)CC(=NOCC[C@@H]4C=C[C@H](OC(C)=O)[C@@H](COC(C)=O)O4)[C@@H]3CC[C@H]2C1=O	inactive
COC(=O)[C@H](Cc1ccccc1)NC(=O)O[C@@H]1C(=O)c2cc(Br)ccc2O[C@H]1c1ccc2c(c1)OCO2	inactive
COC(=O)[C@H](COC(C)(C)C)NC(=O)O[C@@H]1C(=O)c2cc(Br)ccc2O[C@H]1c1ccc2c(c1)OCO2	inactive
COc1ccc(-c2nc(-c3ccccc3)c(NC(C)(C)C)o2)cc1	2.13 µM (active) and inactive
CCOC(=O)CCN1C(=O)[C@@H]2[C@H]3[C@H](O)[C@H](O)CC(=NNC(=O)OCc4ccccc4)[C@H]3CC[C@H]2C1=O	inactive
CCOC(=O)N1C2=NC(C(=O)OC)=C(C(=O)OC)[C@@H]3N(Cc4ccccc4)c4ccccc4[C@]23C[C@H]1C(=O)OC	inactive
COC(=O)CC=C[C@@H](C)[C@H](NC(=O)OCC(Cl)(Cl)Cl)c1cccc(OC)c1	inactive
COC(=O)C12CC3(CCC4C5C(C(OCc6ccccc6)C41)C52)OCCO3 (stereo not drawn)	inactive
COC(=O)C1=C(C)N(CCC(C)O[Si](C)(C)C(C)(C)C)C(=O)N(C(C)=O)C1c1ccccc1 (stereo not drawn)	inactive
CCN(CC)CCCN=C1NC(c2cccc(C(F)(F)F)c2)C(C(=O)OC)=C(C)N1CC (stereo not drawn)	inactive

assay: qHTS for Inhibitors of Plasmodium falciparum (CP250) proliferation (AID 504320); details: P. falciparum CP250 in erythrocytes, SYBR Green DNA, 72 h; series mostly up to 6.7 µM
Summary of the method: as §1

Compound	Potency
CC=COC(=O)N[C@@H](c1ccccc1)[C@]1(C(C)=O)CCOC1=O	inactive
C[C@H]1CC[C@H]2C(=O)N[C@H](Cc3ccccc3)C(=O)N2[C@H]1c1ccccc1	inactive
COc1cc2c(cc1OC)[C@@H]1O[C@](c3ccsc3)(C2)Oc2cc(-c3ccccc3)oc(=O)c21	inactive
CCOC(=O)CN1C(=O)[C@]2(O[C@H](C)CC3=CCCC32)c2c(Br)cccc21 (stereo partly drawn)	inactive
C[C@H](ON=C1[C@H]2CCn3c(=O)n(-c4ccccc4)c(=O)n3[C@@H]2[C@H](O)[C@@H]2O[C@H]12)c1cn([C@H](CO)Cc2ccccc2)nn1	inactive
C=CCOC(=O)C(C(C)=O)[C@@H](NC(=O)OC)c1cccs1 (stereo partly drawn)	inactive
Cc1cc(O)cc(O)c1C(=O)OC1(C)C(=O)C=C2C=C(C=CC(=O)O)OC=C2C1=O (stereo not drawn)	inactive
COC(=O)C(C(C)=O)[C@@H](NC(=O)NCc1ccccc1)c1ccccc1 (stereo partly drawn)	inactive
CCN1C(=O)N(S(=O)(=O)c2ccc(C)cc2)C(c2ccccc2)C(C(=O)OC)=C1C (stereo not drawn)	inactive
Cc1cc(C)cc(CO[C@H]2C=C[C@@H](c3ccccc3)O[C@H]2CO)c1	inactive
COC(=O)CC=C1c2ccccc2[C@@H](NC(=O)OC)[C@@H]1C	inactive
CCCCc1cc2c(cn1)=C(OC(=O)CCC(=O)OC)C(C)(OC(=O)CC)C(=O)C=2 (stereo not drawn)	inactive
CC(=O)OC[C@H]1O[C@H](CC=NOC[C@@H](O)[C@H]2O[C@@H]3OC(C)(C)O[C@H]3[C@@H]2O)C=C[C@H]1OC(C)=O	inactive
CCN1C(=O)NC(c2ccc(Br)cc2)C(C(C)=O)=C1C (stereo not drawn)	inactive
N#CCCN(CC#Cc1ccccc1)OCc1ccccc1	inactive
COC(=O)NC(C=Cc1ccccc1)C(C(C)=O)C(=O)OC (stereo not drawn)	inactive
C(#C[C@@H]1C=C[C@H]2OC(c3ccccc3)OC[C@H]2O1)c1ccccc1 (stereo partly drawn)	inactive
COC(=O)N[C@@H](CCc1ccccc1)[C@]1(C(=O)OC)CCCC1=O	inactive
COC(=O)C1=C(C(=O)OC)[C@@H]2N(C)c3ccccc3[C@@]23CCC(=O)N(CC(C)C)C3=N1	inactive

Compound	Potency
C=C(C#Cc1ccc(OC)cc1)CCN1C=C(C(=O)OCC)C(c2ccccc2)NC1=O (stereo not drawn)	inactive
COCCN1C=C2C(=O)C(C)(OC(=O)C3CCCC3)C(=O)C(c3ccccc3)=C2C=C1CCCC(=O)OC (stereo not drawn)	inactive
C[C@H]1CCCC(=O)N[C@@H](c2ccccc2)[C@@H](C)CCCC(=O)N[C@@H]1c1ccccc1	inactive
COc1ccc(-c2nc3c(c4c2C[C@H](c2ccccc2)OC4)CN(C(=O)N[C@@H](C)c2ccccc2)CC3)c(C)c1	inactive
COCn1c2ccccc2c2nnc(C(=O)O)nc21	inactive
CCN1C(=O)[C@@H]2[C@H]3[C@H](O)[C@H](O)CC(=NOCC[C@@H]4C=C[C@H](OC(C)=O)[C@@H](COC(C)=O)O4)[C@@H]3CC[C@H]2C1=O	inactive
COC(=O)[C@H](Cc1ccccc1)NC(=O)O[C@@H]1C(=O)c2cc(Br)ccc2O[C@H]1c1ccc2c(c1)OCO2	inactive
COC(=O)[C@H](COC(C)(C)C)NC(=O)O[C@@H]1C(=O)c2cc(Br)ccc2O[C@H]1c1ccc2c(c1)OCO2	inactive
C=C(C)C(=O)C=Cc1ccc(Br)cc1	inactive
COc1ccc(-c2nc(-c3ccccc3)c(NC(C)(C)C)o2)cc1	inactive
CCOC(=O)CCN1C(=O)[C@@H]2[C@H]3[C@H](O)[C@H](O)CC(=NNC(=O)OCc4ccccc4)[C@H]3CC[C@H]2C1=O	inactive
CCOC(=O)N1C2=NC(C(=O)OC)=C(C(=O)OC)[C@@H]3N(Cc4ccccc4)c4ccccc4[C@]23C[C@H]1C(=O)OC	inactive
COC(=O)CC=C[C@@H](C)[C@H](NC(=O)OCC(Cl)(Cl)Cl)c1cccc(OC)c1	inactive
COC(=O)C12CC3(CCC4C5C(C(OCc6ccccc6)C41)C52)OCCO3 (stereo not drawn)	inactive
CCN1C(=NCCc2cccnc2)NC(CCc2ccccc2)C(C(=O)OC)=C1C (stereo not drawn)	inactive
COC(=O)C1=C(C)N(CCC(C)O[Si](C)(C)C(C)(C)C)C(=O)N(C(C)=O)C1c1ccccc1 (stereo not drawn)	inactive
C=CCOC(=O)NC(c1ccc(F)c(F)c1)S(=O)(=O)c1ccc(Cl)cc1 (stereo not drawn)	inactive
CCOC(=O)OC[C@H]1O[C@H](C#Cc2ccc(C)cc2C)C=C[C@H]1OC(=O)OCC	inactive
CCN(CC)CCCN=C1NC(c2cccc(C(F)(F)F)c2)C(C(=O)OC)=C(C)N1CC (stereo not drawn)	inactive
